Sampled rows, rich in hits. Any-hit rate of the full collection: about 3.7%.
TIM10 inh: TIM10 yeast growth inhibition; S. cerevisiae TIM10 strain growth, BacTiter-Glo luminescence, 24 h; inhibition, % at 10 µM; 330,000 tested, 1.4% active; AID 463195;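 active = inhibition of 40% or more at the single tested concentration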;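 also: wild-type TIM10 isogenic control strain grown at permissive 25 °C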
PfHsp90 yeast 2: reduces growth (ATP signal) of yeast expressing P. falciparum Hsp90. 310,000 tested, 0.32% active. inhibition, % at 9.4 µM. S. cerevisiae expressing PfHsp90, BacTiter-Glo ATP, 48 h; yeast lacking PDR1 and PDR3 efflux regulators. AID 504621;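 active = every replicate shows inhibition above about 80%, whatever the replicate mean, limit read from the data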
tim23-1 inh: inhibits growth of tim23-1 mutant yeast. S. cerevisiae tim23-1 growth, BacTiter-Glo luminescence, 24 h. inhibition, % at 20 µM. 330,000 tested, 1.3% active. AID 463212;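 active = growth inhibition of the mutant yeast at or above 50%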;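 also: temperature-sensitive mutant grown at 25 °C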
tim10-1 inh: tim10-1 yeast growth inhibition. S. cerevisiae tim10-1 ts strain growth, BacTiter-Glo, 24 h. inhibition, % at 20 µM. 330,000 tested, 2.2% active. AID 463190;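 active = inhibition of at least 40%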;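 also: mutant grown at 25 °C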
Rce1 inhib: yeast Ras-converting enzyme inhibition. Q03530. yeast membranes, quenched prenylated peptide cleavage fluorescence. calls only. 290,000 tested, 0.27% active;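 active = fall in fluorescence gain of 50% or more versus controls, with final raw signal at or below 3038400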
Target sequence (Q03530 whole entry, looked up): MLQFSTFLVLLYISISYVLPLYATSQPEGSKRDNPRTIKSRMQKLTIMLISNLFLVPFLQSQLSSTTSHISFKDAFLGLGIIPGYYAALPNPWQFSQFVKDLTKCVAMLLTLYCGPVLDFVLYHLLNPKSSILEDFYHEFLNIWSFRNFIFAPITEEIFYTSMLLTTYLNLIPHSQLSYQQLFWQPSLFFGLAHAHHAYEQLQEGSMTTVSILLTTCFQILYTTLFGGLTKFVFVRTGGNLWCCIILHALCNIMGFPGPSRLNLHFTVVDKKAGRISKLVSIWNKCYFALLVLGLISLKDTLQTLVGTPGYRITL
tim23-1 conf: confirmation of tim23-1 mutant yeast growth inhibitors | shares compounds with tim23-1 inh | S. cerevisiae tim23-1 growth, BacTiter-Glo luminescence, 24 h | inhibition, % at 20 µM | 4,400 tested, 83% active;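 active = inhibition above about 39% in either of two replicate wells at 20 µM, limit read from the data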;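 also: temperature-sensitive tim23-1 mutant grown at 25 °C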
Hits are given with their value; - = inactive; . = not tested or not shown; ! = repeats disagree.

SMILES	TIM10 inh	PfHsp90 yeast 2	tim23-1 inh	tim10-1 inh	Rce1 inhib	tim23-1 conf
CN(c1ccc(C(=O)NCCCn2ccnc2)cc1)S(C)(=O)=O	-	-	-	-	-	.
Cc1nc2ccc(C(C(F)(F)F)(C(F)(F)F)C(F)(F)F)cc2[nH]1	-	-	59	-	-	66
CC(c1ccccc1)n1c(-c2cccs2)nc2c(c(=O)c3ccccc3n2C)c1=O (stereo not given)	-	.	51	-	.	-
CC(=O)N1CCN(C(=O)C(Cc2c[nH]c3ccccc23)NC(=O)c2ccccc2Cl)CC1 (stereo not given)	-	-	-	-	-	.
COC(=O)C1=CN(Cc2ccc(OC)cc2)C=C(C(=O)OC)C1c1cc(OC)c(OC)c(OC)c1	-	-	-	-	-	.
Oc1ccc(Br)cc1CNc1cnc2ccccc2c1	-	-	75.6	-	-	67.5
COc1cccc(/C=C/C(=O)NCc2cn3cc(Cl)ccc3n2)c1	-	-	-	-	-	.
C=C1SC(Nc2c(C)cccc2C)=NC12CCCCC2	-	-	50	-	-	44
COc1ccc(/C=c2\sc3nc(=O)c(C)nn3c2=O)c(OC)c1	-	-	53	-	-	39
CCOc1ccccc1NC(=S)N1CCN(c2nc(-c3cccc(OC)c3)cs2)CC1	-	-	-	-	-	.
CCOc1ccc(C(=O)N2CCSC2=S)cc1	-	-	51.5	-	-	41.0
Cc1ccc(C(=O)NCCc2ccc(S(N)(=O)=O)cc2)cc1[N+](=O)[O-]	-	-	-	-	-	.
CC(C)(C)SCCNC(=O)c1ccc(Cl)c([N+](=O)[O-])c1	-	101.8	53.0	-	-	-
CC1=CC(=NOC(=O)/C=C/c2ccccc2)C=C(C)C1=O	-	.	70	-	-	53
Oc1ccc(Cl)cc1C1=NNC(c2ccc(Cl)cc2)C1 (stereo not given)	-	-	50.4	-	-	50.4
CCOC(=O)c1sc(=NC(=O)c2ccco2)n(C)c1C	-	-	54	-	-	44
O=C(OCc1nc2ccccc2s1)c1ccc([N+](=O)[O-])o1	-	-	54.8	-	.	58.8
O=C(C1CC1)N1CCc2cc(S(=O)(=O)N3CCOCC3)ccc21	-	-	-	-	-	.
COc1ccc(NC(=O)CN(C)CC(=O)N2CC(=O)Nc3ccccc32)cc1	-	-	-	-	.	.
O=C(NCCC1=CCCCC1)c1cc(S(=O)(=O)N2CCOCC2)ccc1F	-	-	-	-	-	.
CC(C)CNS(=O)(=O)c1cc2c3c(c1)CC(=O)N3CCC2	-	-	-	-	-	.
CCOc1ccc(-c2cc(C(=O)OC)[nH]n2)cc1	-	.	-	-	-	.
CN(Cc1ccccc1)C(=S)NC(=O)c1cccs1	-	-	51	-	-	-
CCCCN(C(=O)c1ccc2c(c1)OCCO2)c1c(N)n(CCCC)c(=O)[nH]c1=O	-	-	59	-	-	57
CCOC(=O)Cc1nnc(Nc2cc(C)ccc2C)c2ccccc12	-	-	-	-	-	.
SMILES	TIM10 inh	PfHsp90 yeast 2	tim23-1 inh	tim10-1 inh	Rce1 inhib	tim23-1 conf
CC(C)CC(c1nnnn1C(C)(C)C)N1CCN(Cc2ccccc2)CC1 (stereo not given)	-	-	-	-	-	.
c1ccc(CNc2nc(-c3ccccc3)nc3ccccc23)cc1	-	-	56.3	-	-	-
O=C(c1cc(Br)c(Br)s1)N1CCc2ccccc2C1	-	-	52	-	.	53
O=C(NC(=S)NCc1ccco1)c1cccc(Cl)c1	-	-	57	-	.	47
CN(C)CCCN1C(=O)c2cccc3c(Br)ccc(c23)C1=O	-	-	62	-	-	71
CC(C)(C)c1ccc(NC(=O)c2ccsc2)cc1	-	.	55.7	-	-	48.0
C=CCn1c(=O)c2c(nc3n2CC(C)CN3Cc2ccccc2)n(C)c1=O (stereo not given)	-	-	-	-	-	.
O=C1CCCc2c1[nH]c1ccccc21	-	.	-	-	-	.
Cc1ccc(S(=O)(=O)NC2=NCN(C(C)C)CN2)cc1	-	-	-	-	.	.
COc1ccccc1N1CCN(C2CCN(C(=O)COc3cccc(C)c3)CC2)CC1	-	-	-	-	-	.
CCCOc1ccccc1OCC(=O)Nc1ccc(S(=O)(=O)N2CCCC2)cc1	-	-	-	-	-	.
CN(Cc1ccccc1)C(=S)NC(=O)c1ccc(-c2ccccc2)cc1	-	-	-	-	-	.

Bioassay records: PubChem BioAssay, several laboratories
